Measurements from PubChem BioAssay (NCATS).
Results filed as inconclusive are left out. The source made the active and inactive calls. Calls follow the shape of the dose curve; as a rule, active = well fitted inhibition curve with a large enough effect; inconclusive = small, poorly fitted or top-dose-only effect; inactive = flat fitted curve, though single readings scatter.

Key:
Test in all cases: qHTS profiling for inhibitors of Plasmodium falciparum proliferation (AID 504749); also: nearly all actives have a fitted effect of over 60% in size
Details in all cases: P. falciparum in erythrocytes, SYBR Green DNA, 72 h; series mostly up to 28.7 µM
ECU = system: ECU
In short: (§1)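 SYBR Green fluorescence of parasite DNA, read after lysis and overnight dark incubation, measured growth over 72 h in erythrocyte culture at 0.3% parasitemia and 2.5% hematocrit. Data normalised to DMSO and 0.29 uM artemisinin, with plate-drift correction.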

FAB9 = system: FAB9
In short: as §1

GB4 = system: GB4
In short: as §1

HB3 = system: HB3
In short: as §1

JCK = system: JCK
In short: as §1

N140 = system: N140
In short: as §1

P93_24 = system: P93_24
In short: as §1

P94_40 = system: P94_40
In short: as §1

PAD = system: PAD
In short: as §1

PC15 = system: PC15
In short: as §1

PC26 = system: PC26
In short: as §1

PC49 = system: PC49
In short: as §1

SC27B = system: SC27B
In short: as §1

TAB109 = system: TAB109
In short: as §1

TAB113 = system: TAB113
In short: as §1

TAB165 = system: TAB165
In short: as §1

ICS = system: ICS
In short: as §1

W2 = system: W2
In short: as §1

Measured: Potency
Potency is read from the fitted curve at half-maximal effect.

COc1ccccc1N1CCN(CCCC(=O)c2ccc(F)cc2)CC1
not listed: ICS | W2
inactive: all other assays above

COc1ccc(/C=N/NC(=O)c2ccncc2)c(C(=O)O)c1OC
not listed: TAB109
inactive: all other assays above

COc1cc(NCCCC(C)N)c2ncccc2c1 (stereo not drawn)
inactive: PC49
active: ECU 2.82 µM | FAB9 4470 nM | GB4 2.13 µM | HB3 3.55 µM | ICS 0.891 µM | N140 5.62 µM | P93_24 2.24 µM | P94_40 4.47 µM | PAD 0.398 µM | PC15 3.55 µM | PC26 1.69 µM | SC27B 11.2 µM | TAB109 4.47 µM | TAB113 8.91 µM | TAB165 2.24 µM | W2 1.51 µM

OCC1(CO)COC(C(Cl)(Cl)Cl)OC1
not listed: TAB109
inactive: all other assays above

C[C@H]1O[C@@H](O[C@H]2[C@@H](O)C[C@H](O[C@H]3[C@@H](O)C[C@H](O[C@H]4CC[C@@]5(C)[C@H](CC[C@@H]6[C@@H]5C[C@@H](O)[C@]5(C)[C@@H](C7=CC(=O)OC7)CC[C@]65O)C4)O[C@@H]3C)O[C@@H]2C)C[C@H](O)[C@@H]1O
not listed: PC15 | PC26 | W2
inactive: all other assays above

O=C(OCc1ccccc1)c1cccnc1
not listed: ICS | W2
inactive: all other assays above

CC(=O)N=c1sc(S(N)(=O)=O)nn1C
not listed: P93_24 | P94_40
inactive: all other assays above

CCCOC(=O)c1ccccc1O
not listed: TAB109 | W2
inactive: all other assays above

C=CCOc1ccc(CC(=O)O)cc1Cl
inactive: all assays above

CC1CC(O)CC(C)(C)C1 (stereo not drawn)
not listed: PC26
inactive: all other assays above

N=C(N)c1ccc(/C=C/c2ccc(C(=N)N)cc2O)cc1
active: ECU 10 µM | FAB9 1260 nM | GB4 0.536 µM | HB3 11.2 µM | ICS 1.26 µM | N140 17.8 µM | P94_40 8.91 µM | PC15 12.6 µM | PC26 8.49 µM | SC27B 10 µM | TAB109 17.8 µM | TAB113 3.98 µM | TAB165 4.47 µM
inactive: JCK

O=C(O)CCC/C=C\C[C@@H]1[C@@H](/C=C/[C@@H](O)COc2cccc(Cl)c2)[C@H](O)C[C@@H]1O
not listed: ICS
inactive: all other assays above

C[C@H](N)C(=O)N[C@@H](C)P(=O)(O)O
not listed: TAB109
inactive: all other assays above

CO/N=C(\C(=O)N[C@@H]1C(=O)N2C(C(=O)[O-])=C(C[n+]3cccc4c3CCC4)CS[C@H]12)c1csc(N)n1
not listed: TAB113
inactive: all other assays above

CCOC(=O)c1cc(-c2ccccc2)nc2ccc(C)cc12
not listed: TAB109 | TAB113
inactive: all other assays above

COc1cc2c(cc1OC)[C@@H](Cc1cc(OC)c(OC)c(OC)c1)[N+](C)(CCCOC(=O)CC/C=C/CCC(=O)OCCC[N+]1(C)CCc3cc(OC)c(OC)cc3[C@H]1Cc1cc(OC)c(OC)c(OC)c1)CC2 (stereo partly drawn)
not listed: PC26
inactive: all other assays above

Cc1cc(C)c(NC(=O)C[C@H](CC(=O)O)c2cccc3ccccc23)c(C(=O)N2CCC3(CCCC3)CC2)c1
not listed: ICS | W2
inactive: all other assays above

C/C=C/C=C/C(=O)O
not listed: P93_24
inactive: all other assays above

CN1c2c(nc(N)[nH]c2=O)NCC1CNc1ccc(C(=O)NC(CCC(=O)O)C(=O)O)cc1 (stereo not drawn)
not listed: TAB113
inactive: all other assays above

[O]=[Bi][O]C(=O)[O][Bi]=[O]
not listed: ICS
inactive: all other assays above

CC(C)=CCC/C(C)=C/CC/C(C)=C/CC/C=C(\C)CC/C=C(\C)CCC=C(C)C
active: FAB9 0.01 nM
not listed: JCK | PC49 | W2
inactive: all other assays above

O=P(O)(O)CP(=O)(O)O
not listed: P94_40
inactive: all other assays above

CC1CCCCN1CCCOC(=O)c1ccccc1 (stereo not drawn)
not listed: GB4 | W2
inactive: all other assays above

CC(C)NCC(O)COc1ccccc1-n1cccc1 (stereo not drawn)
not listed: GB4 | PC15 | TAB109 | ICS | W2
inactive: all other assays above

OCCOCCOCCO
not listed: GB4 | PC26
inactive: all other assays above

N#Cc1ccc2c(c1)N(CCCN1CCC(O)CC1)c1ccccc1S2
inactive: ECU | FAB9 | HB3 | JCK | PC49
active: N140 12.6 µM | W2 4.26 µM

O=C(CCCN1CCN2CCCC2C1)c1ccc(F)cc1 (stereo not drawn)
active: N140 10 µM | W2 6.01 µM
not listed: GB4 | P93_24 | TAB109 | TAB113 | TAB165
inactive: all other assays above

CC(C)C1=CC2=CC[C@@H]3[C@](C)(CCC[C@@]3(C)C(=O)O)[C@H]2CC1
not listed: GB4 | PC26
inactive: all other assays above
